± gives the standard deviation of the averaged measurements.
Key:
DLD1 [1] = assay: cell viability (CellTiter-Glo) relative to plate median (fraction of plate median); higher = more viable cells; settings: 5 µM; treatment time 24 h; reporter: 7TFP
Summary of the method: (§1)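 Colorectal cancer cells stably transduced with lentiviral TCF/Wnt firefly luciferase reporters were seeded in 384-well plates and dosed 24 h later with library compounds at a final 5 µM for 24 h. Firefly luciferase or CellTiterGlo luminescence was then read on a Tecan F500 from parallel plates. Signals were normalised per well to the plate median without log transformation, additively in webcellHTS2, and averaged over two independent replicates.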

HCT116 = assay: as above; settings: 5 µM; treatment time 24 h; reporter: TCF4/Wnt
Summary of the method: as §1

SW480 [2] = assay: as above; settings: 5 µM; treatment time 24 h; reporter: 7TFP
Summary of the method: as §1

DLD1 [3] = assay: TCF/Wnt firefly luciferase reporter signal relative to plate median (fraction of plate median); higher = higher Wnt reporter signal; settings: 5 µM; treatment time 24 h; reporter: 7TFP
Summary of the method: as §1

SW480 [4] = assay: as above; settings: 5 µM; treatment time 24 h; reporter: 7TFP
Summary of the method: as §1

SMILES	cell viability (DLD1 [1])	cell viability (HCT116)	cell viability (SW480 [2])	TCF/Wnt firefly luciferase reporter signal (DLD1 [3])	TCF/Wnt firefly luciferase reporter signal (SW480 [4])
C[C@@]12C[C@@]3(O)O[C@@H](O1)[C@]1(COC(=O)c4ccccc4)[C@H]3C[C@@]12O[C@@H]1O[C@H](CO)[C@@H](O)[C@H](O)[C@H]1O	1.06 ± 0.014	0.887 ± 0.12	1.015 ± 0.0071	0.941 ± 0.052	1.01 ± 0.21
COc1ccc(-c2cc(=O)c3c(OC)c(OC)c(OC)cc3o2)cc1OC	1.01 ± 0.022	1.055 ± 0.0071	1.015 ± 0.0071	1.07 ± 0.13	1.15 ± 0.16
COc1c2ccoc2cc2oc(=O)ccc12	1.02 ± 0.046	0.946 ± 0.018	0.978 ± 0.015	0.984 ± 0.093	1.01 ± 0.028
COc1cccc(O)c1O	0.938 ± 0.059	0.905 ± 0.11	0.942 ± 0.0028	0.96 ± 0.099	0.978 ± 0.088
COc1cc(C(=O)N2CCOCC2)cc(OC)c1OC	1.08 ± 0.11	1.03 ± 0.079	1.06 ± 0.028	1.04 ± 0.24	1.08 ± 0.035
CC(C)[C@@H]1CC[C@@H](C)C[C@H]1OC(=O)c1ccccc1	1.01 ± 0.025	1.03 ± 0.057	1.06 ± 0.042	1.01 ± 0.19	0.996 ± 0.02
NCC[C@H](O)C(=O)N[C@@H]1C[C@H](N)[C@@H](O[C@H]2O[C@H](CN)[C@@H](O)[C@H](O)[C@H]2O)[C@H](O)[C@H]1O[C@H]1O[C@H](CO)[C@@H](O)[C@H](N)[C@H]1O	1.01 ± 0.014	1 ± 0.037	0.995 ± 0.036	0.821 ± 0.11	0.905 ± 0.12
CC(C)(Sc1cc(C(C)(C)C)c(O)c(C(C)(C)C)c1)Sc1cc(C(C)(C)C)c(O)c(C(C)(C)C)c1	0.947 ± 0.034	0.987 ± 0.061	0.955 ± 0.028	1.01 ± 0.035	1.035 ± 0.0071
CN(C)CCCN1c2ccccc2CCc2ccccc21	1.05 ± 0.1	0.989 ± 0.1	1.015 ± 0.0071	0.881 ± 0.012	0.913 ± 0.024
CCCCCCCCCCCCCCC(C(=O)O)C(O)(CC(=O)OC)C(=O)O (stereo not given)	0.955 ± 0.05	0.878 ± 0.017	0.9505 ± 0.0064	0.979 ± 0.086	0.947 ± 0.028
Nc1ccc(S(=O)(=O)Nc2ncccn2)cc1	0.92 ± 0.032	1.04 ± 0.069	0.9685 ± 0.0021	1.05 ± 0.14	1.01 ± 0.083
COc1cc2c(cc1OC)-c1c(oc3cc(O)cc(O)c3c1=O)CO2	0.988 ± 0.12	0.972 ± 0.096	0.972 ± 0.0042	1.22 ± 0.05	1.03 ± 0.035
O=C(O)c1ccccc1C(=O)Nc1ccc(S(=O)(=O)Nc2nccs2)cc1	1.05 ± 0.08	0.918 ± 0.088	1.004 ± 0.0085	1.03 ± 0.12	1.11 ± 0.021
c1ccc2[nH]c(-c3cscn3)nc2c1	1.02 ± 0.021	1.17 ± 0.035	1.02	1.32 ± 0.16	1.18 ± 0.028
C=C1C2CCC3(C)C(c4ccoc4)OC(=O)CC13OC1CC(OC(C)=O)C(C)(C)C(CC(=O)OC)C12C (stereo not drawn) [3beta-ACETOXYDEOXYANGOLENSIC ACID, METHYL ESTER]	0.908 ± 0.14	0.946 ± 0.033	0.995 ± 0.05	0.966 ± 0.13	0.8955 ± 0.0021
C=C1CC[C@H](O)C/C1=C/C=C1\CCC[C@]2(C)[C@@H]([C@H](C)CCCC(C)C)CC[C@@H]12	1.025 ± 0.0071	0.969 ± 0.044	0.97 ± 0.057	0.84 ± 0.04	0.882 ± 0.054
CC(C)CC1NC(=O)C2CCCN2C1=O (single isomer, unassigned; isomere) [Cyclo(leucylprolyl) (Isomere)]	0.919 ± 0.068	0.94 ± 0.016	1.02 ± 0.054	0.69 ± 0.27	1.12 ± 0.064
CN(C)[C@@H]1C(O)=C(C(N)=O)C(=O)[C@@]2(O)C(O)=C3C(=O)c4c(O)ccc(Cl)c4[C@@H](O)[C@H]3C[C@@H]12	0.943 ± 0.025	0.96 ± 0.071	0.959 ± 0.0085	0.924 ± 0.067	0.983 ± 0.039
O=C(/C=C(\O)c1ccccc1)c1ccccc1O [2',beta-DIHYDROXYCHALCONE]	1.07 ± 0.16	1.17 ± 0.16	1.08 ± 0.014	1.01 ± 0.17	1.1 ± 0.021
COc1ccc2c(c1)c(CC(=O)OCC(=O)O)c(C)n2C(=O)c1ccc(Cl)cc1	0.935 ± 0.073	0.885 ± 0.082	0.952 ± 0.04	1.05 ± 0.16	1.07 ± 0.028
C[C@@H]([C@H]1OC(C)(C)[C@@H](O)[C@H]1O)[C@@H]1CC[C@]2(C)C3=CC[C@H]4C(C)(C)C(=O)CC[C@]4(C)[C@H]3CC[C@@]12C	1.1 ± 0.19	0.998 ± 0.1	1.07 ± 0.042	1.01 ± 0.084	0.884 ± 0.065
Cc1cc(O)cc(O)c1C(=O)O	1.03 ± 0.035	1.07 ± 0.1	1.03 ± 0.014	1 ± 0.05	0.925 ± 0.039
CN1CC(=O)N2[C@H](c3ccc4c(c3)OCO4)c3[nH]c4ccccc4c3C[C@@H]2C1=O	0.995 ± 0.079	1.08 ± 0.028	0.995 ± 0.021	0.973 ± 0.081	0.941 ± 0.098
c1ccc2c(c1)CCCC2C1=NCCN1 (stereo not given)	1.02 ± 0.014	1.125 ± 0.0071	1.07 ± 0.05	1.08 ± 0.19	0.985 ± 0.0014
C[C@H]1c2cccc(O)c2C(=O)C2=C(O)[C@]3(O)C(=O)C(C(N)=O)=C(O)[C@@H](N(C)C)[C@@H]3[C@@H](O)[C@@H]21	0.942 ± 0.096	0.964 ± 0.033	0.975 ± 0.0028	0.967 ± 0.23	1.03 ± 0.18
